From PubChem BioAssay (NCI)
“And” between values parts separate entries of the source, which are not always exact repeats. Equal values may be shown once. This is part of a sample that, as a whole, favours compounds with a hit. Of some 79,000 tested, about 15% had one in any assay. A number with no mark means an inactive call. The source made the active and inactive calls. No stated cut-off is given here; in the data, active means growth inhibition above about 70%; inactive means the rest.

assay: NCI Yeast Anticancer Drug Screen. Data for the rad14 strain (AID 159);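 further: 0% = growth of vehicle-treated control cultures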; details: S. cerevisiae rad14 strain growth inhibition; at 100.0 µM; hits give high values
Procedure, shortened: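 DNA repair-defective yeast, compound-exposed; % growth inhibition derived by comparison with vehicle-treated controls.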

| Compound | growth inhibition |
| --- | --- |
| CN(C)c1ccc(C2CC(C)(O)Oc3cc4c(cc32)OCO4)cc1 (configuration not stated) | 58% |
| O=P(NC1CCCCC1)(OCc1ccccc1)OCc1ccccc1 | 13% |
| COc1oc(C(=O)NC2CCCCC2)c(-c2ccc(Cl)cc2)c1S(=O)(=O)c1ccccc1 | 74% (active) |
| C[Si](C)(C)/C=C/CCNC(C#N)c1ccccc1 (configuration not stated) | 94% (active) |
| CN(C)CCOC1(Cc2ccc(F)cc2)CCC(C(C)(C)C)CC1 (configuration not stated) | 98% (active) |
| CC1(C)CC(=O)C(/C=N/c2nc(-c3ccccc3)cs2)=C(O)C1 | 83% (active) |
| CC(=O)Nc1ccc2c(c1)Cc1cc(N=C3C=CC(=O)O3)ccc1-2 | 99% (active) |
| O=C1C=C(Cl)C(=O)C(c2ccc(Cl)cc2)=C1 | 96% (active) |
| CNCCCNc1c2ccccc2nc2cccc([N+](=O)[O-])c12 | 97% (active) |
| CCCCCCCCCCCC(O)S(=O)(=O)O (configuration not stated) | 95% (active) |
| CC(C)OC(=O)c1ccc(CCc2cc(O)c(Br)cc2O)cc1 | 92% (active) |
| CCc1cc(O)c(Cl)c(C)c1Cl | 90% (active) |
| C(=Nc1ccc(-c2cc(-c3ccccc3)nc3ccc4ccccc4c23)cc1)c1ccccc1 | 34% |
| CSc1nc(C)c(CCOC(C)=O)c(N=P(c2ccccc2)(c2ccccc2)c2ccccc2)n1 | 87% (active) |
| CS(=O)(=O)SCc1ccc([N+](=O)[O-])cc1 | 97% (active) |
| COC1=C(OC)C(=O)C(Sc2ccc3ccccc3c2)=CC1=O | 93% (active) |
| COc1nc2c(c(=O)n1C)N=C(c1ccccc1)[C@H](C(CC(=O)c1ccccc1)c1ccccc1)C(c1ccccc1)N2 (some centres not stated) | 57% |
| Nc1cc(N)c(N=Nc2cccc3c(S(=O)(=O)O)cccc23)cc1N=Nc1cc([N+](=O)[O-])ccc1O | 47% |

| Compound | growth inhibition |
| --- | --- |
| Nc1ccc(F)cc1S | 97% (active) |
| COc1cc(C2SCC(=O)N2c2ccc(-c3ccc(-n4c(-c5ccccc5)nc5ccccc5c4=O)cc3)cc2)ccc1O (configuration not stated) | 25% |
| Nc1ncnc2c1ncn2C1OC(CO)CC1O (configuration not stated) | 94% (active) |
| COc1cc(CSc2ccc(O)cc2)cc(O)c1O | 1% |
| CNC(=O)OCc1c(COC(=O)NC)c2n(c1C)-c1ccc(OC)cc1CCC2 | 100% (active) |
| O=C(NNc1ccccc1)c1ccc(Cl)c(Cl)c1 | 23% |
| Cc1ccc(CC2(OCCN(C)C)CCC(C(C)(C)C)CC2)cc1 (configuration not stated) | 98% (active) |
| C[C@]12CC[C@H](O)CC1=CC[C@@H]1C2CC[C@]2(C)C(=O)NC(=O)CC12 (some centres not stated) | 87% (active) |
| CCCC/C=C/C(C)(C(=O)OCC)C(=O)OCC | 15% |
| CCc1c(Cl)c(C)cc(O)c1Cl | 90% (active) |
| O=C(/C=C(/c1ccccc1)N1CCCCC1)c1ccccc1 | 98% (active) |
| CCCC(=O)Oc1ccc(/C=N/NC(N)=S)nc1 | -21% |
| CCc1nc2ccc(NCCN(C)C)c3c(=O)c4ccccc4n1c23 | 58% |
| Cc1sc2ccc3ccccc3c2[n+]1C | 85% (active) |
| COc1c(O)c(C=O)c(Br)c(C=O)c1O | 83% (active) |
| Cc1ccc(Cl)cc1NC(=O)OCCN(C)C(=O)Nc1cc(Cl)ccc1C | -15% |
| Cc1nc2ccccc2nc1NNc1ccccc1 | 38% |

assay: NCI Yeast Anticancer Drug Screen. Data for the sgs1 mgt1 strain (AID 161);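 further: 0% = growth of cultures given vehicle only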; details: S. cerevisiae sgs1 mgt1 strain, at 5.0 µM (retest, dose inferred, filed as 0.5), hits give high values
Procedure, shortened: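 Mutant yeast exposed to compound; growth scored against vehicle-only wells.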

| Compound | growth inhibition |
| --- | --- |
| CN(C)c1ccc(C2CC(C)(O)Oc3cc4c(cc32)OCO4)cc1 (configuration not stated) | 2% |
| O=P(NC1CCCCC1)(OCc1ccccc1)OCc1ccccc1 | 7% |
| COc1oc(C(=O)NC2CCCCC2)c(-c2ccc(Cl)cc2)c1S(=O)(=O)c1ccccc1 | -10% |
| C[Si](C)(C)/C=C/CCNC(C#N)c1ccccc1 (configuration not stated) | -12% |
| CCOc1ccc(NC(=O)C2=C(C)NC(C)=C(C(=O)Nc3ccc(OCC)cc3)C2c2cccc([N+](=O)[O-])c2)cc1 | -12% |
| CN(C)CCOC1(Cc2ccc(F)cc2)CCC(C(C)(C)C)CC1 (configuration not stated) | -1% and -5% |
| CC1(C)CC(=O)C(/C=N/c2nc(-c3ccccc3)cs2)=C(O)C1 | -5% |
| CC(=O)Nc1ccc2c(c1)Cc1cc(N=C3C=CC(=O)O3)ccc1-2 | 54% |
| O=C1C=C(Cl)C(=O)C(c2ccc(Cl)cc2)=C1 | 17% |
| CNCCCNc1c2ccccc2nc2cccc([N+](=O)[O-])c12 | 87% (active) |
| CCCCCCCCCCCC(O)S(=O)(=O)O (configuration not stated) | -10% |
| CC(C)OC(=O)c1ccc(CCc2cc(O)c(Br)cc2O)cc1 | 31% |
| CCc1cc(O)c(Cl)c(C)c1Cl | -9% |
| C(=Nc1ccc(-c2cc(-c3ccccc3)nc3ccc4ccccc4c23)cc1)c1ccccc1 | 11% |
| CSc1nc(C)c(CCOC(C)=O)c(N=P(c2ccccc2)(c2ccccc2)c2ccccc2)n1 | -2% |
| CS(=O)(=O)SCc1ccc([N+](=O)[O-])cc1 | -11% |
| COC1=C(OC)C(=O)C(Sc2ccc3ccccc3c2)=CC1=O | 5% |
| COc1nc2c(c(=O)n1C)N=C(c1ccccc1)[C@H](C(CC(=O)c1ccccc1)c1ccccc1)C(c1ccccc1)N2 (some centres not stated) | -14% |
| Cc1cc(-c2cc(C)c(O)c(C(C)(C)C)c2)cc(C(C)(C)C)c1O | 10% and 18% |

| Compound | growth inhibition |
| --- | --- |
| Nc1cc(N)c(N=Nc2cccc3c(S(=O)(=O)O)cccc23)cc1N=Nc1cc([N+](=O)[O-])ccc1O | -10% |
| Brc1ccccc1-c1ncc(-c2ccccc2)o1 | -18% |
| COc1cc(C2SCC(=O)N2c2ccc(-c3ccc(-n4c(-c5ccccc5)nc5ccccc5c4=O)cc3)cc2)ccc1O (configuration not stated) | -7% |
| Nc1ncnc2c1ncn2C1OC(CO)CC1O (configuration not stated) | -20% and 14% |
| COc1cc(CSc2ccc(O)cc2)cc(O)c1O | -3% |
| CCOC(=O)C1N=[N+](c2ccccc2)C(=O)/C1=C\n1c(=S)[nH]c2ccc([N+](=O)[O-])cc21 (configuration not stated) | -4% |
| CNC(=O)OCc1c(COC(=O)NC)c2n(c1C)-c1ccc(OC)cc1CCC2 | 17% |
| O=C(NNc1ccccc1)c1ccc(Cl)c(Cl)c1 | 5% |
| Cc1ccc(CC2(OCCN(C)C)CCC(C(C)(C)C)CC2)cc1 (configuration not stated) | -5% and -7% |
| C[C@]12CC[C@H](O)CC1=CC[C@@H]1C2CC[C@]2(C)C(=O)NC(=O)CC12 (some centres not stated) | 33% |
| CCCC/C=C/C(C)(C(=O)OCC)C(=O)OCC | 0% |
| CCc1c(Cl)c(C)cc(O)c1Cl | -26% |
| O=C(/C=C(/c1ccccc1)N1CCCCC1)c1ccccc1 | 44% |
| CCCC(=O)Oc1ccc(/C=N/NC(N)=S)nc1 | -1% |
| CCc1nc2ccc(NCCN(C)C)c3c(=O)c4ccccc4n1c23 | 3% |
| Cc1sc2ccc3ccccc3c2[n+]1C | -14% and -11% |
| Cc1ccc(Cl)cc1NC(=O)OCCN(C)C(=O)Nc1cc(Cl)ccc1C | -29% |
| Cc1nc2ccccc2nc1NNc1ccccc1 | 13% |
